{"source": "ChEMBL document CHEMBL1157539", "about": "“Thousands of chemical starting points for antimalarial lead identification” (Nature, 2010)", "data": [{"tested_on": "Plasmodium falciparum", "assay": "GSK_TCMDC: Inhibition of Plasmodium falciparum 3D7 in whole red blood cells, using parasite LDH activity as an index of growth. Test compounds present at 2uM", "type": "functional", "units": {"Inhibition": "%"}, "values": [{"compound": "CCc1cn2c3c(cc(C(=O)N[C@@H](Cc4cc(F)cc(F)c4)[C@H](O)CNC4CCCCC4)cc13)N(C)S(=O)(=O)CC2.O=CO", "Inhibition": 100}, {"compound": "COc1cc(OC)cc(-c2nnc(Sc3ccc(C#N)c([N+](=O)[O-])c3)n2C)c1", "Inhibition": 95}, {"compound": "CCn1c(-c2nc(-c3ccc4c(c3)OCO4)cnc2N)nc2cnccc21", "Inhibition": 100}, {"compound": "CCN1CCN(c2cc(C)c3cc(NC(=O)c4ccc(N(CC)CC)cc4)ccc3n2)CC1", "Inhibition": 95}, {"compound": "CCOc1cc(C(=O)NCc2cc(Cl)cc(Cl)c2)ccc1-c1nc2cc(Cl)ccc2[nH]1", "Inhibition": 100}, {"compound": "CC1=C(C(=O)OCCOCc2ccccc2)C(c2ccccc2C(F)(F)F)C(C(=O)OCCOCc2ccccc2)=C(C)N1", "Inhibition": 89}, {"compound": "CCCNC(=O)C1CCN(C(c2ccc(Cl)cc2)c2ccc(Cl)cc2)CC1", "Inhibition": 98}, {"compound": "c1ccc(-c2ccc(-c3nc4ccccc4[nH]3)cc2)cc1", "Inhibition": 93}, {"compound": "Cc1ccc(Cn2ncc(N3CCC(N)CC3)c(Cl)c2=O)cc1NC(=O)Nc1ccc(-c2ccccc2)cc1.O=C(O)C(F)(F)F", "Inhibition": 90}, {"compound": "O=C(C1COc2ccccc2O1)N(CCCn1ccnc1)Cc1csc(-c2ccc(CNCc3ccccc3)cc2)n1.O=C(O)C(F)(F)F", "note": "(centres undefined)", "Inhibition": 100}, {"compound": "CCCCCCc1cnc2nc(N)nc(N)c2c1C", "Inhibition": 93}, {"compound": "O=C(O)C(F)(F)F.OC1CCCN(Cc2cccc(-c3ccc(-c4nc5ccccc5[nH]4)cc3)c2)C1", "note": "(centres undefined)", "Inhibition": 85}, {"compound": "Cc1ccc(C(NC(=O)Cc2ccccc2)c2ccc3cccnc3c2O)cc1", "note": "(centres undefined)", "Inhibition": 94}, {"compound": "CCOc1ccc2nc3cc(NC(=O)c4ccco4)ccc3c(N)c2c1", "Inhibition": 100}]}]}
